Several values for one entry are separate records, joined by “and”; a condition that tells them apart may be missing. Equal entries are not always repeated. Records with an inconclusive call do not appear. Some structures have more than one record in an assay (separate samples or runs), and their calls can disagree. Activity calls are given as the source filed them. The call rests on the fitted dose curve; in most records, active means well fitted curve in the direction sought with a large enough effect; inconclusive means small, poorly fitted or top-dose-only effect, or another doubt; inactive means no such curve, though single readings can be large; an effect the other way counts as inactive or inconclusive.
Key:
[1] = Viability qHTS for spleen associated tyrosine kinase inhibitor (SYKi) naive MV4-11 cells (AID 1963823); further: nearly all actives have a fitted effect of over 40% in size
How it was run: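 qHTS, SYK inhibitor-naive MV4-11; 500 cells/well; 72 hr compound exposure, 37 C; CellTiter-Glo added, 10 min RT; luminescence read.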

[2] = Viability qHTS for spleen associated tyrosine kinase inhibitor (SYKi) drug resistant MV4-11 cells (AID 1963824); further: nearly all actives have a fitted effect of over 35% in size
How it was run: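 SYK-inhibitor-resistant MV4-11 AML cells were seeded at 500 per well onto compound and cultured 72 hours (37 °C, 5% CO2). CellTiter-Glo was then added, and after 10 min at room temperature, luminescence gave viability.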

[3] = Quantitative highthroughput screen to assess conditional lethalithy of NOMO1 cells grown in RPMI1640 with untreated serum (RPMI+s) (AID 1963876); further: nearly all actives have a fitted effect of over 35% in size;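 on Viability: 100% = DMSO wells and 0% = empty wells without cells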
How it was run: (§1)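 Each medium arm—HPLM with 10% dialyzed FBS, or RPMI1640 with 5 mM glucose and 10% untreated or dialyzed FBS—was screened against an 11-point, 3-fold compound titration for 48 h at 37 °C, with CellTiter-Glo luminescence as endpoint.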

[4] = Quantitative highthroughput screen to assess conditional lethalithy of NOMO1 cells grown in RPMI1640 with dialyzed fetal bovine serum (RPMI+ds) (AID 1963877); further: nearly all actives have a fitted effect of over 30% in size;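 on Viability: series mostly up to about 46 µM; 100% = DMSO control wells and 0% = empty wells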
How it was run: as §1

[5] = Quantitative highthroughput screen to assess conditional lethalithy of NOMO1 cells grown in Human Plasma-Like Medium with dialyzed fetal bovine serum (HPLM+ds) (AID 1963878); further: nearly all actives have a fitted effect of over 35% in size;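 on Viability: 100% = DMSO wells and 0% = empty wells on each plate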
How it was run: as §1

[6] = Quantitative highthroughput screen to assess conditional lethalithy of SEM cells grown in Human Plasma-Like Medium with dialyzed fetal bovine serum (HPLM+ds) (AID 1963882); further: nearly all actives have a fitted effect of over 35% in size; on Viability: series mostly up to about 46 µM
How it was run: as §1

[7] = Quantitative highthroughput screen to assess conditional lethalithy of SEM cells grown in RPMI1640 with unreated serum (RPMI+s) (AID 1963883); further: nearly all actives have a fitted effect of over 35% in size;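 on Viability: 100% = DMSO wells and 0% = empty wells without cells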
How it was run: as §1

[8] = Cellular viability qHTS for adrenocortical cancer (ACC) cell line SW-13 (AID 1963989); details: SW-13 ACC cells viability, CellTiter-Glo, 48 h; activity (max response): stronger effect = lower value; further: nearly all actives have a fitted effect of over 65% in size;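 on activity (max response): cells grown in serum-free medium with ITS supplement; on the % scale 0 is the no-effect control and ±100 the full control effect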
How it was run: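 Here, serum-free SW-13 cultures were dosed up to 46 uM. Following 48 h, ATP-dependent luminescence (CellTiter-Glo) reported viable cells, and logistic modeling produced IC50 values.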

[9] = Cellular viability qHTS for adrenocortical cancer (ACC) cell line NCI-H295R (AID 1963990); further: nearly all actives have a fitted effect of over 60% in size
How it was run: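 Viability of NCI-H295R after 48 h of treatment (final up to 46 uM) measured through cellular ATP luminescence.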

[10] = Quantitative highthroughput screen to assess conditional lethalithy of P12 Ichikawa cells grown in Human Plasma-Like Medium with dialyzed fetal bovine serum (HPLM+ds) (AID 1963879); details: Potency: viability; further: nearly all actives have a fitted effect of over 35% in size; on Viability: series mostly up to about 46 µM
How it was run: as §1

[11] = Quantitative highthroughput screen to assess conditional lethalithy of P12 Ichikawa cells grown in RPMI1640 with dialyzed fetal bovine serum (RPMI+ds) (AID 1963880); details: Potency: P12-Ichikawa viability; further: nearly all actives have a fitted effect of over 35% in size;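 on Viability: 100% = DMSO wells and 0% = empty wells on each plate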
How it was run: as §1

[12] = Quantitative highthroughput screen to assess conditional lethalithy of P12 Ichikawa cells grown in RPMI1640 with untreated serum (RPMI+s) (AID 1963881); details: Potency: viability; further: nearly all actives have a fitted effect of over 35% in size;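 on Viability: series mostly up to about 46 µM; 100% = DMSO wells and 0% = empty wells without cells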
How it was run: as §1

[13] = Quantitative highthroughput screen to assess conditional lethalithy of SEM cells grown in RPMI1640 with dialyzed fetal bovine serum (RPMI+ds) (AID 1963884); further: nearly all actives have a fitted effect of over 35% in size;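 on Viability: series mostly up to about 46 µM; 100% = DMSO control wells and 0% = empty wells without cells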
How it was run: as §1
Potency means the concentration at half of the fitted maximal effect.

## CC(C)c1cc(-c2n[nH]c(=O)n2-c2ccc3c(ccn3C)c2)c(O)cc1O
[1]
  Potency: 9.2 nM (active) and 9.3 nM (active)
[2]
  Potency: 11.6 nM (active) and 16.6 nM (active)
[3]
  Potency: 118 nM (active)
[4]
  Potency: 93.5 nM (active)
[5]
  Potency: 105 nM (active)
[6]
  Potency: 74.3 nM (active)
[7]
  Potency: 59 nM (active)
[8]
  Potency: 282 nM (active)
[9]
  Potency: 12.6 nM (active)

## Cc1cc([C@@H](C)Nc2ccccc2C(=O)O)c2nc(N3CCOCC3)cc(=O)n2c1
[1]
  Potency: 5.01 µM (active) and 5.25 µM (active)
[2]
  Potency: 7.08 µM (active) and 5.25 µM (active)
[3]
  Potency: 13600 nM (active)
[4]
  Potency: 12100 nM (active)
[5]
  Potency: 8550 nM (active)
[6]
  Potency: 13600 nM (active)
[7]
  Potency: 10800 nM (active)

## CCOc1ccccc1OCCNC(C)Cc1ccc(OC)c(S(N)(=O)=O)c1 (stereo unspecified)
[1]
  Potency: inactive
[2]
  Potency: inactive
[3]
  Potency: inactive
[4]
  Potency: inactive
[10]
  Potency: inactive
[11]
  Potency: inactive
[12]
  Potency: inactive
[6]
  Potency: inactive
[7]
  Potency: inactive
[13]
  Potency: inactive

## O=C1NC(=O)C(c2cnc3ccccn23)=C1c1cn2c3c(cccc13)CN(C(=O)N1CCOCC1)CC2
[1]
  Potency: 0.231 µM (active)
[2]
  Potency: 0.092 µM (active)
[3]
  Potency: inactive
[4]
  Potency: inactive
[5]
  Potency: inactive
[6]
  Potency: 6.6 nM (active)
[13]
  Potency: 7.4 nM (active)
[9]
  Potency: inactive

## OC[C@H](Cc1ccccc1)Nc1nc(Oc2ccc3c(c2)CCC3)nc2c1ncn2Cc1ccc(-c2ccccc2)cc1
[1]
  Potency: 13.2 µM (active)
[2]
  Potency: 10.5 µM (active)
[3]
  Potency: inactive
[4]
  Potency: inactive
[5]
  Potency: inactive
[12]
  Potency: inactive
[7]
  Potency: inactive
[13]
  Potency: inactive
[8]
  activity (max response): -12.9% (inactive)

## Cc1ccc(C(=O)Nc2cccc(C(F)(F)F)c2)cc1-c1ccc2nc(NCCN3CCOCC3)ncc2c1
[1]
  Potency: 184 nM (active) and 372 nM (active)
[2]
  Potency: 366 nM (active) and 742 nM (active)
[3]
  Potency: 5900 nM (active)
[4]
  Potency: 4690 nM (active)
[5]
  Potency: 4180 nM (active)
[7]
  Potency: 4180 nM (active)
[13]
  Potency: 4180 nM (active)
[8]
  Potency: 14100 nM (active)
[9]
  Potency: 22400 nM (active)

## O=c1c(O)c(-c2ccc(O)c(O)c2)oc2cc(O)cc(O)c12
[1]
  Potency: 23.7 µM (active) and inactive
[2]
  Potency: inactive and 16.4 µM (active)
[3]
  Potency: inactive
[4]
  Potency: inactive
[5]
  Potency: inactive
[12]
  Potency: inactive
[6]
  Potency: inactive
[8]
  activity (max response): -23.2% (inactive) and 14.3% (inactive)
[9]
  Potency: inactive

## Clc1ccccc1C(c1ccccc1)(c1ccccc1)n1ccnc1
[1]
  Potency: 5.25 µM (active)
[2]
  Potency: 5.25 µM (active)
[3]
  Potency: inactive
[4]
  Potency: inactive
[5]
  Potency: inactive
[6]
  Potency: inactive
[8]
  Potency: 16400 nM (active)

## N#Cc1ccnc(Nc2cc(C3CCN(C4COC4)CC3)cc(N3CCC(F)(F)C3)n2)c1
[1]
  Potency: 1.16 µM (active) and 118 nM (active)
[2]
  Potency: 2.06 µM (active) and 235 nM (active)
[3]
  Potency: 13200 nM (active)
[4]
  Potency: 13200 nM (active)
[5]
  Potency: 14800 nM (active)
[6]
  Potency: 13200 nM (active)
[13]
  Potency: 9330 nM (active)
[8]
  Potency: 15800 nM (active)
[9]
  Potency: 10000 nM (active)

## Cc1ccnc(NS(=O)(=O)c2ccc(NC(=O)Nc3ccc(S(=O)(=O)Nc4nccc(C)n4)cc3)cc2)n1
[1]
  Potency: inactive
[2]
  Potency: inactive
[3]
  Potency: 296 nM (active)
[4]
  Potency: 469 nM (active)
[10]
  Potency: 264 nM (active)
[11]
  Potency: 332 nM (active)
[12]
  Potency: 469 nM (active)
[6]
  Potency: 187 nM (active)
[7]
  Potency: 83.3 nM (active)
[13]
  Potency: 105 nM (active)
[8]
  activity (max response): -24.6% (inactive)
[9]
  Potency: inactive

## COc1ccc2c(c1)c(C1=C(c3c[nH]c4ccccc34)C(=O)NC1=O)cn2CCCN(C)C
[1]
  Potency: 0.148 µM (active)
[2]
  Potency: 0.332 µM (active)
[3]
  Potency: inactive
[4]
  Potency: inactive
[12]
  Potency: inactive
[8]
  Potency: 15800 nM (active)

## CC(C)c1cnn2c(NCc3ccccc3)cc(NCCCCCCN)nc12
[1]
  Potency: 16.6 µM (active)
[2]
  Potency: 14.8 µM (active)
[3]
  Potency: inactive
[4]
  Potency: inactive
[11]
  Potency: inactive
[12]
  Potency: inactive
[6]
  Potency: inactive
[7]
  Potency: inactive
[13]
  Potency: inactive

## NC(=O)Nc1cc(-c2cccc(F)c2)sc1C(=O)N[C@H]1CCCNC1
[1]
  Potency: inactive
[2]
  Potency: inactive
[3]
  Potency: 1050 nM (active)
[4]
  Potency: 590 nM (active)
[10]
  Potency: 1870 nM (active)
[11]
  Potency: 1180 nM (active)
[12]
  Potency: 1180 nM (active)
[7]
  Potency: 7.4 nM (active)
[8]
  Potency: 1780 nM (active)
[9]
  Potency: 794 nM (active)

## NC[C@H]1O[C@H](O[C@@H]2[C@@H](O)[C@@H](O[C@H]3O[C@H](CO)[C@@H](O)[C@H](N)[C@@H]3O)[C@H](N)C[C@@H]2N)[C@H](O)[C@@H](O)[C@H]1O
[1]
  Potency: 1.05 µM (active)
[2]
  Potency: inactive
[3]
  Potency: inactive
[4]
  Potency: inactive
[10]
  Potency: inactive
[11]
  Potency: inactive
[12]
  Potency: inactive
[7]
  Potency: inactive
[13]
  Potency: inactive
[8]
  activity (max response): 12.9% (inactive)
[9]
  Potency: inactive

## COc1ccc(OC)c(-c2nnc3ccc(-c4ccc(OC)c(O[C@@H]5CCOC5)c4)nn23)c1
[1]
  Potency: 2.63 µM (active)
[2]
  Potency: 2.95 µM (active)
[3]
  Potency: inactive
[4]
  Potency: inactive
[10]
  Potency: inactive
[13]
  Potency: inactive
[8]
  Potency: 5010 nM (active)
[9]
  Potency: 501 nM (active)

## c1cc(-c2cnn3cc(-c4ccc(OCCN5CCCCC5)cc4)cnc23)ccn1
[1]
  Potency: 0.0206 µM (active)
[2]
  Potency: 20.6 nM (active) and 20.9 nM (active)
[3]
  Potency: inactive
[4]
  Potency: inactive
[11]
  Potency: inactive
[6]
  Potency: inactive
[7]
  Potency: inactive
[13]
  Potency: inactive
[8]
  Potency: 11200 nM (active)
[9]
  Potency: 12600 nM (active)

## COc1cc(Nc2nc3ccccc3nc2NS(=O)(=O)c2ccc(NC(=O)c3ccc(C)c(OC)c3)cc2)cc(OC)c1
[1]
  Potency: 18.6 µM (active)
[2]
  Potency: 18.6 µM (active)
[3]
  Potency: inactive
[4]
  Potency: 7430 nM (active)
[10]
  Potency: 5900 nM (active)
[11]
  Potency: 14800 nM (active)
[8]
  activity (max response): 11.3% (inactive)
[9]
  Potency: inactive

## O=C(Nc1cccc(Cl)c1)Nc1ncc(CCNc2ncnc3ccsc23)s1
[1]
  Potency: 0.0206 µM (active)
[2]
  Potency: 0.0326 µM (active)
[3]
  Potency: 296 nM (active)
[4]
  Potency: 332 nM (active)
[10]
  Potency: 372 nM (active)
[12]
  Potency: 418 nM (active)
[7]
  Potency: 209 nM (active)
[13]
  Potency: 209 nM (active)
[8]
  Potency: 28200 nM (active)
[9]
  Potency: 3550 nM (active)

## Cc1cc2c(F)c(Oc3ncnn4cc(OC[C@@H](C)O)c(C)c34)ccc2[nH]1
[1]
  Potency: 5.9 µM (active)
[2]
  Potency: 9.34 µM (active)
[3]
  Potency: inactive
[4]
  Potency: inactive
[12]
  Potency: 18700 nM (active)
[13]
  Potency: 9350 nM (active)
[9]
  Potency: inactive

## Cc1noc(NS(=O)(=O)c2ccc(N)cc2)c1C
[1]
  Potency: inactive
[2]
  Potency: inactive
[3]
  Potency: inactive
[4]
  Potency: inactive
[10]
  Potency: inactive
[11]
  Potency: inactive
[12]
  Potency: inactive
[6]
  Potency: inactive
[7]
  Potency: inactive
[8]
  activity (max response): -8.37% (inactive)

## Cn1c(=O)c(-c2c(Cl)cccc2Cl)cc2cnc(Nc3cccc(C(=O)O)c3)nc21
[1]
  Potency: 0.662 µM (active)
[2]
  Potency: 0.259 µM (active)
[3]
  Potency: inactive
[4]
  Potency: inactive
[12]
  Potency: inactive
[7]
  Potency: 14800 nM (active)
[8]
  activity (max response): -0.886% (inactive)
[9]
  Potency: inactive

— PubChem BioAssay (NCATS)
